For 45 sequences, binding signal results are on record in article PMC10726135, “HNF4α isoforms regulate the circadian balance between carbohydrate and lipid metabolism in the liver”.

The full ranking holds about 18,000 sequences; the median of “log2 normalized intensity” is about 0.36, and the highest 2% start at about 7.3. What follows is part of a selection rich in the highest values, with near analogues and random picks from the rest.

The experiment deals with T1, HNF4alpha8 (COS-7 nuclear extract) (Homo sapiens, UniProt P41235-5 1-452).
T1 sequence: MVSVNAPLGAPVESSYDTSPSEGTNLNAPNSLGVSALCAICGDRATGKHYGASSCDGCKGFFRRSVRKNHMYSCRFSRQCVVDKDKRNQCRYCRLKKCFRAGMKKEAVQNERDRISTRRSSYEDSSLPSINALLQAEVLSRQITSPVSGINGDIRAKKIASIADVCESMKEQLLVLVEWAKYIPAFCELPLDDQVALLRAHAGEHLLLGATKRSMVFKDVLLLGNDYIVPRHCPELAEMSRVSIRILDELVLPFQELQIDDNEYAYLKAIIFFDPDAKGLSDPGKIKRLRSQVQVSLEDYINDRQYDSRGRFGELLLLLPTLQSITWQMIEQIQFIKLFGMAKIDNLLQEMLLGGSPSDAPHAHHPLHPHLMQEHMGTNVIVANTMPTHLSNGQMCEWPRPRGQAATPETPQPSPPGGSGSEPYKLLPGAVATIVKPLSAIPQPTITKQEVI
As to the kind of experiment: protein-binding microarray; COS-7 nuclear extract on double-stranded Agilent 4x180k PBM; binding buffer, salt, pH and temperature not given in the material; high values mean tight binding. To be noted: chain copies: 2; label: 3' end of strand 1 on the slide; dsDNA, one strand shown. The procedure, abridged: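 Nuclear extracts from COS-7 cells expressing a transiently transfected human HNF4α isoform were put on a custom Agilent SurePrint G3 4x180k array carrying ~44,000 double-stranded ~60-nt test sequences in quadruplicate. Imaging used an Agilent G2565CA scanner at 2-µm resolution. Binding signal is the background-corrected, normalized gProcessedSignal from Agilent software.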
With “CTAGCCCCGCCCAGATGTCTGGCTAAGACCGCCTAGGGAGATTAGAGTATCGGTCGA”, the binding signal came out at 3.43 log2 normalized intensity.

“CCCACCCCCACGCCCCCCAGCGGAAGTCCAGCCTAGGGAGATTAGAGTATCGGTCGA”: the binding signal is 6.82 log2 normalized intensity. As for “CCCTTTGACCTCTGCTTCCTGCTACAGAGCGCCTAGGGAGATTAGAGTATCGGTCGA”, the binding signal stood at 2.76 log2 normalized intensity. The result for “AATACTCTGAGTAAACACAGACTTTGGAATGCCTAGGGAGATTAGAGTATCGGTCGA” reads 4.55 log2 normalized intensity; that for “TGTCACACTGGCCTTTGCCCTCGCTGGCGGGCCTAGGGAGATTAGAGTATCGGTCGA”, 5.25 log2 normalized intensity.

For “GGTGACCCCTCAGTTTTTCTCTTTTGACCTGCCTAGGGAGATTAGAGTATCGGTCGA”, the binding signal came out at 4.77 log2 normalized intensity. To “CAGAAGTCATGTCTCATTGCCCCTTGAGCTGCCTAGGGAGATTAGAGTATCGGTCGA” belongs 3.87 log2 normalized intensity; to “GGATAATGATAAAGAGATTGGACTTTGGCCGCCTAGGGAGATTAGAGTATCGGTCGA”, 9.44 log2 normalized intensity; to “TACCCCTGTGGTTGACCTTTAGTCTCTAGCGCCTAGGGAGATTAGAGTATCGGTCGA”, 7.47 log2 normalized intensity.

As for “CCTAGCCCCACCAAACTGACAGGTTAGACTGCCTAGGGAGATTAGAGTATCGGTCGA”, the binding signal was 2.33 log2 normalized intensity. The result for “TATCCAATAAAACACTATCTTCTTTCAGTGGCCTAGGGAGATTAGAGTATCGGTCGA” reads 0.405 log2 normalized intensity. The result for “CACTGGCTCTGGGGTCAAAGTCCCCTGAGCGCCTAGGGAGATTAGAGTATCGGTCGA” reads 7.66 log2 normalized intensity. To “CAGGGGTCATCAGATAGATGGTCAGTGAACGCCTAGGGAGATTAGAGTATCGGTCGA” belongs 1.88 log2 normalized intensity; to “TCTGTCTGAGACCACTTAAGCCTGGAATTCGCCTAGGGAGATTAGAGTATCGGTCGA”, -0.0786 log2 normalized intensity.

As for “GGATCGGAACCCCACCCCCACGCCCCCCAGGCCTAGGGAGATTAGAGTATCGGTCGA”, the binding signal stood at 7.03 log2 normalized intensity. “TTGCCTAACTGCTGCATGTCATGACCTTCAGCCTAGGGAGATTAGAGTATCGGTCGA”: the binding signal turned out to be 3.69 log2 normalized intensity. The result for “GGTGAAGGGGTCACCTCGCTCCCCTCCTGTGCCTAGGGAGATTAGAGTATCGGTCGA” reads 1.02 log2 normalized intensity; that for “CAAATGAATAATCCCCTCCTGGACTTTGGTGCCTAGGGAGATTAGAGTATCGGTCGA”, 5.55 log2 normalized intensity; that for “GGGGACCTTTGGCCTTTACCTGTTACTTATGCCTAGGGAGATTAGAGTATCGGTCGA”, 4.06 log2 normalized intensity. For the sequence “ATTCCCTTTCTCCTCCCCTCCCCTCCCCCCGCCTAGGGAGATTAGAGTATCGGTCGA”, the binding signal came out at 6.78 log2 normalized intensity. With “ATCGCCCTTTGAGGAGGCCTTTCCTGACCCGCCTAGGGAGATTAGAGTATCGGTCGA”, the binding signal is 3.43 log2 normalized intensity. To “GGGCGTGTGTTAGACTTTGGACCTGGCCTGGCCTAGGGAGATTAGAGTATCGGTCGA” belongs 7.98 log2 normalized intensity.

Consider “AGATAGTGACGGAGGTGACCTTTGGTTGTCGCCTAGGGAGATTAGAGTATCGGTCGA”, for which the binding signal was found to be 6.24 log2 normalized intensity. The result for “TCACAACCTCCCTTTGAAGGAGCCACTGGTGCCTAGGGAGATTAGAGTATCGGTCGA” reads -0.869 log2 normalized intensity; that for “AATTCCTTTCAAACTGTATTGCTCAATGTCGCCTAGGGAGATTAGAGTATCGGTCGA”, 0.181 log2 normalized intensity. In the case of “TGAACTTTGAACACCTCTTCTTTCTTCTCTGCCTAGGGAGATTAGAGTATCGGTCGA”, the binding signal came to 4.71 log2 normalized intensity. To “AGTTTGCCACGGTCAGCAATGTGGACTTTGGCCTAGGGAGATTAGAGTATCGGTCGA” belongs 6.83 log2 normalized intensity; to “GGCAAGATTTTGTCCTGAGTTATTGGAAGAGCCTAGGGAGATTAGAGTATCGGTCGA”, 0.282 log2 normalized intensity. To “CTTCTCCGCGGCGGGCCCTCGACCTTTGCCGCCTAGGGAGATTAGAGTATCGGTCGA” belongs 5.8 log2 normalized intensity; to “GATGATCATGGCTCACTGCACCTTGACCTCGCCTAGGGAGATTAGAGTATCGGTCGA”, 8.12 log2 normalized intensity. To “TCCACAGTCAAGGCCAAAGGTTAAAAATAAGCCTAGGGAGATTAGAGTATCGGTCGA” belongs 4.8 log2 normalized intensity; to “GTCAAACAAAAGAAAATGTGCCCTTTGGACGCCTAGGGAGATTAGAGTATCGGTCGA”, 7.26 log2 normalized intensity; to “AGTCTGGAGGGGTGCGAAGGTCGAGGCCAGGCCTAGGGAGATTAGAGTATCGGTCGA”, 3.39 log2 normalized intensity.

For “GACAGCTGGGCCCTGCCTGACCTGCCCTTTGCCTAGGGAGATTAGAGTATCGGTCGA”, the binding signal turned out to be 5.01 log2 normalized intensity. To “GCAATGTGGACTTTGTCCTGTGGGCTGTAAGCCTAGGGAGATTAGAGTATCGGTCGA” belongs 8.03 log2 normalized intensity. As to “ACCTTTGCCTTCTTGACATCTCTCTCTGCAGCCTAGGGAGATTAGAGTATCGGTCGA”, the binding signal worked out at -0.0607 log2 normalized intensity.

Take “GAGGTGTCAGCCACCCCTCCTCCTGGGGGCGCCTAGGGAGATTAGAGTATCGGTCGA”: the binding signal stood at 2.93 log2 normalized intensity.

As to “CGACCTTTGCTCCCGACTCTGAGGCTCCATGCCTAGGGAGATTAGAGTATCGGTCGA”, the binding signal is 5.96 log2 normalized intensity.

In the case of “TCAGGCACAGCTCGACCTTTGACCTTCGGCGCCTAGGGAGATTAGAGTATCGGTCGA”, the binding signal worked out at 10.9 log2 normalized intensity. The result for “CACCTTCTTTCTCCCAGAGGTCGATCTGATGCCTAGGGAGATTAGAGTATCGGTCGA” reads 2.25 log2 normalized intensity; that for “GCCACGGTCAGCAATGTGGACTTTGTCCTGGCCTAGGGAGATTAGAGTATCGGTCGA”, 10.2 log2 normalized intensity; that for “TCAGTTTCATTGCACTTTGCCCTCTCTTCAGCCTAGGGAGATTAGAGTATCGGTCGA”, 7.35 log2 normalized intensity.

As to “TTTGTCTGTGTAGACTCATCTGGTGTCATTGCCTAGGGAGATTAGAGTATCGGTCGA”, the binding signal was determined as 1.95 log2 normalized intensity.

In the case of “CCATACCTCTTGCGTGTTATCTATGGAACAGCCTAGGGAGATTAGAGTATCGGTCGA”, the binding signal is 1.67 log2 normalized intensity. The result for “TTTGGAATTTGACCTCATTTGCTCCCAGTGGCCTAGGGAGATTAGAGTATCGGTCGA” reads 4.58 log2 normalized intensity.
